Reference: PubChem BioAssay (Tox21)
Values without a mark were called inactive. Records with an inconclusive call do not appear. Where a call stands in place of a potency, no number is given. Calls of active or inactive are those of the source. Unless noted, calls come from the whole dose curve; as a rule, active = well fitted curve in the direction sought with a large enough effect in the repeat runs; inconclusive = weak or mixed curves; inactive = no such curve, though single readings can be large; an effect the other way counts as inactive or inconclusive.

Tests used:
[1] = qHTS assay for small molecules that induce genotoxicity in human embryonic kidney cells expressing luciferase-tagged ATAD5 (AID 651632); note: nearly all actives have a fitted effect of over 15% in size; note: potency is the fitted concentration of half-maximal effect
How it was run: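 HEK293T cells carrying a luciferase reporter tagged to ATAD5 were exposed to compound or DMSO vehicle for 16 hr at 37C, 5% CO2. Amplite was added, and after 30 min at room temperature luciferase activity was read as a marker of ATAD5 induction.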

[2] = qHTS assay for small molecule agonists of the p53 signaling pathway - cell viability (AID 651633; calls by dose curve; note: nearly all actives have a fitted effect of over 30% in size; note: potency is the fitted concentration of half-maximal effect)
How it was run: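 Viability counter-read: CellTiter-Glo luminescence (30 min, room temperature) in the same p53RE-bla plates. These plates had been exposed to compounds for 16 h at 37 C.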

[3] = qHTS assay for small molecules that induce genotoxicity in human embryonic kidney cells expressing luciferase-tagged ATAD5 - cell viability (AID 651634; calls by dose curve; note: nearly all actives have a fitted effect of over 25% in size)
How it was run: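 HEK293T cells expressing luciferase-tagged ATAD5 were exposed to compound or DMSO for 15.5 hr at 37C, 5% CO2. Viability was then read as live-cell protease activity by CellTiter-Fluor fluorescence after 30 min at 37C.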

[4] = qHTS assay for small molecule disruptors of the mitochondrial membrane potential - cell viability (AID 720634; calls by dose curve; note: nearly all actives have a fitted effect of over 20% in size; note: potency is the fitted concentration of half-maximal effect)
How it was run: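 HepG2 cells seeded overnight at 37 C, then exposed to compound or DMSO for 1 hr at 37 C, 5% CO2. m-MPI dye added, then CellTiter-Glo for 30 min at room temperature; viability read as ATP luminescence.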

[5] = qHTS assay for small molecule disruptors of the mitochondrial membrane potential (AID 720635); note: potency is the fitted concentration of half-maximal effect
How it was run: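 Mitochondrial membrane potential tracked with Mito-MPS dye, red aggregates (ex 540/em 590 nm) against green monomers (ex 490/em 535 nm). Compound treatment 1 hr at 37C, dye 30 min in HepG2.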

[6] = qHTS assay to test for compound auto fluorescence at 590 nm (red) in HepG2 cells (AID 720674)
How it was run: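 Red autofluorescence (Ex/Em 540/590 nm, Rose Bengal sodium equivalents) was measured in HepG2 cells, 2,000 per well in MEM plus 10% FBS, plated overnight at 37 C. Readings were taken 1 hr after adding 23 nL compound or DMSO, at 37 C and 5% CO2.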

[7] = qHTS assay to test for compound auto fluorescence at 535 nm (green) in HepG2 cells (AID 720675)
[8] = qHTS assay to test for compound auto fluorescence at 460 nm (blue) in HEK293 cells (AID 720678)
How it was run: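 Measured: blue fluorescence (Ex 405/Em 460 nm) of compound-treated HEK293 cells, incubated overnight at 37C with 5% CO2 and scaled to triamterene equivalents.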

[9] = qHTS assay to test for compound auto fluorescence at 590 nm (red) in HEK293 cells (AID 720679)
How it was run: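 Using HEK293 cells at 2,000 per well, the screen added 23 nL of each compound after cell attachment and incubated overnight (37C, 5% CO2). The plate reader then captured red-label fluorescence, Ex/Em 540/590nm.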

[10] = qHTS assay to test for compound auto fluorescence at 535 nm (green) in HEK293 cells (AID 720680)
[11] = qHTS assay to test for compound auto fluorescence at 535 nm (green) in HEK293 cell free culture (AID 720682)
How it was run: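 DMEM + 10% FBS, cell-free; cpd or DMSO pinned in; Ex485/Em535 read; output as fluorescein-equivalent signal.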

[12] = qHTS assay to test for compound auto fluorescence at 590 nm (red) in HEK293 cell free culture (AID 720683)
How it was run: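 Red-channel autofluorescence of compounds in culture medium (DMEM, 10% FBS), no cells, measured at 540/590 nm. Rose Bengal sodium is the reference fluorophore for equivalence.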

[13] = qHTS assay to test for compound auto fluorescence at 460 nm (blue) in HepG2 cell free culture (AID 720685)
How it was run: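 Compound (23 nL) or DMSO pinned into cell-free MEM with 10% FBS; blue fluorescence read at 405/460 nm excitation/emission, expressed as auto-fluorescence equivalency to triamterene.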

[14] = qHTS assay to test for compound auto fluorescence at 535 nm (green) in HepG2 cell free culture (AID 720686)
[15] = qHTS assay to test for compound auto fluorescence at 460 nm (blue) in HepG2 cells (AID 720687)
How it was run: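 Blue-channel autofluorescence (Ex/Em 405/460 nm, triamterene-equivalent) was measured after 1 hr compound exposure at 37 C, 5% CO2. Cells were HepG2, plated overnight at 37 C in MEM plus 10% FBS.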

[16] = target: Glucocorticoid receptor (Homo sapiens) (UniProt P04150); assay: qHTS assay to identify small molecule agonists of the glucocorticoid receptor (GR) signaling pathway (AID 720691; active = well fitted activation curve with a large enough effect in the signal ratio in the repeat runs, not every such curve was filed as active; the % refers to the signal ratio)
Glucocorticoid receptor (Homo sapiens), sequence (P04150 whole entry, looked up): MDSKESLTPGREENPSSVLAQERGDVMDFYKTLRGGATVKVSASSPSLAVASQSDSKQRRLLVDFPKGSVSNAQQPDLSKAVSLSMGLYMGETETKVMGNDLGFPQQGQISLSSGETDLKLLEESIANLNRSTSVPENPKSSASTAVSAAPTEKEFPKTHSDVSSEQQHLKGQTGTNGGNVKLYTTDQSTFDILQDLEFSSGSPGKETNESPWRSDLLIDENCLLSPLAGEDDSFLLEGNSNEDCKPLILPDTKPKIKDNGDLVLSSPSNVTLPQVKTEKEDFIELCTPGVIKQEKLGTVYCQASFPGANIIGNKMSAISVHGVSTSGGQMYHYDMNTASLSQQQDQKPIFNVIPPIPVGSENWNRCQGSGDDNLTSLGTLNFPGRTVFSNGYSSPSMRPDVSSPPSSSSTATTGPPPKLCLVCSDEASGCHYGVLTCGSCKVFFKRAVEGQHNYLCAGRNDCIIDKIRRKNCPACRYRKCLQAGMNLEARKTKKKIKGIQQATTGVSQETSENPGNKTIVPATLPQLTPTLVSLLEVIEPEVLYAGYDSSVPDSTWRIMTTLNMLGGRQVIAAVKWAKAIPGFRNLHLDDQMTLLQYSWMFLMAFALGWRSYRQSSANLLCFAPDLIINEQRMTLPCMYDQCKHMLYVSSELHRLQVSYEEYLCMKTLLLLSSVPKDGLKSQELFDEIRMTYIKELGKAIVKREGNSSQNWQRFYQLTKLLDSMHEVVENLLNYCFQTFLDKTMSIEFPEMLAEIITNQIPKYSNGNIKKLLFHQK
How it was run: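 GR-bla HeLa cells (beta-lactamase reporter under glucocorticoid response element) were plated 4 h at 37 C/5% CO2, given compounds in DMSO, and incubated 18 h at 37 C. LiveBLAzer B/G FRET substrate was added for 2 h at room temperature, then fluorescence intensity read.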

[17] = target: Glucocorticoid receptor (Homo sapiens) (UniProt P04150); assay: qHTS assay to identify small molecule antagonists of the glucocorticoid receptor (GR) signaling pathway (AID 720692; active = well fitted inhibition curve with a large enough effect in the signal ratio in the repeat runs, not every such curve was filed as active; the % refers to the signal ratio; note: potency is the fitted concentration of half-maximal effect)
How it was run: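 GR-bla HeLa cells (beta-lactamase reporter under glucocorticoid response element) were pre-plated 4 h at 37 C, treated with compounds plus 5 nM dexamethasone (final) for 18 h, then read by LiveBLAzer B/G FRET fluorescence after 2 h.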

[18] = qHTS assay to test for compound auto fluorescence at 460 nm (blue) in HEK293 cell free culture (AID 720681)
How it was run: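 Blue fluorescence (Ex 405/Em 460 nm, triamterene-equivalent) was read immediately after pin transfer of compound or DMSO into medium (DMEM, 10% FBS) without cells.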

[19] = qHTS assay to test for compound auto fluorescence at 590 nm (red) in HepG2 cell free culture (AID 720684)
How it was run: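 Plate contents were MEM with 10% FBS plus test compound or DMSO, no cells. Fluorescence was recorded with 540 nm excitation and 590 nm emission.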

| SMILES | Potency [1] | Potency [2] | Potency [3] | Potency [4] | Potency [5] | outcome [6] | outcome [7] | outcome [8] | outcome [9] | outcome [10] | outcome [11] | outcome [12] | outcome [13] | outcome [14] | outcome [15] | outcome [16] | Potency [17] | outcome [18] | outcome [19] |
| --- | --- | --- | --- | --- | --- | --- | --- | --- | --- | --- | --- | --- | --- | --- | --- | --- | --- | --- | --- |
| COc1cc(OC)nc(NC(=O)NS(=O)(=O)c2ncccc2OCC(F)(F)F)n1 | inactive | inactive | inactive | inactive | inactive | inactive | inactive | inactive | inactive | inactive | inactive | inactive | inactive | inactive | inactive | inactive | inactive |  |  |
| O=C1OC(c2ccc(O)c(S(=O)(=O)O)c2)(c2ccc(O)c(S(=O)(=O)O)c2)c2c(Br)c(Br)c(Br)c(Br)c21 | inactive | inactive |  | inactive |  |  | inactive | inactive | inactive |  | inactive |  | inactive | inactive | inactive | inactive |  | inactive | inactive |
| Cc1ccccc1CO[C@@H]1C[C@@]2(C(C)C)CC[C@]1(C)O2 | inactive | inactive | inactive |  |  | inactive | inactive | inactive | inactive | inactive | inactive | inactive | inactive | inactive | inactive |  |  | inactive |  |
| CC(CCc1ccccc1)NC(C)C(O)c1ccc(O)cc1 (configuration not stated) | inactive | inactive |  | inactive |  | inactive | inactive | inactive | inactive | inactive |  | inactive | inactive | inactive |  | inactive |  |  | inactive |
| CCCCOC(=O)c1ccccc1N | inactive | inactive | inactive | inactive |  |  | inactive | inactive | inactive | inactive | inactive | inactive | inactive | inactive | inactive | inactive | inactive | inactive | inactive |
| CN1C(=S)CN=C(c2ccccc2)c2cc(Cl)ccc21 |  | inactive | inactive | inactive |  | inactive | inactive | inactive | inactive | inactive | inactive |  | inactive | inactive |  | inactive | 12 µM (active) | inactive | inactive |
| CCc1cc2c(s1)-n1c(C)nnc1CN=C2c1ccccc1Cl | 26.6 µM (active) |  | inactive | inactive |  | inactive | inactive | inactive | inactive | inactive | inactive | inactive | inactive | inactive |  | inactive | 19 µM (active) | inactive |  |
| COc1cc(OC)nc(NC(=O)NS(=O)(=O)c2ncccc2C(=O)N(C)C)n1 |  | inactive | inactive | inactive | inactive | inactive | inactive | inactive | inactive | inactive | inactive | inactive | inactive | inactive | inactive | inactive |  | inactive |  |
| CNC(=O)N(C)c1nc2ccccc2s1 |  |  |  | inactive | inactive | inactive | inactive | inactive | inactive | inactive | inactive | inactive |  | inactive | inactive | inactive | inactive | inactive | inactive |
| Oc1c(Cl)cccc1Cl |  | inactive | inactive | inactive | inactive | inactive | inactive | inactive | inactive | inactive | inactive | inactive |  | inactive | inactive |  |  | inactive | inactive |
| C[N+](C)=CCl | inactive |  | inactive | inactive |  | inactive | inactive | inactive | inactive |  | inactive | inactive | inactive | inactive | inactive | inactive |  | inactive | inactive |
| CCCSP(=O)(OCC)Oc1ccc(Br)cc1Cl (configuration not stated) |  |  |  | 16.7 µM (active) | 1.05 µM (active) | inactive | inactive | inactive | inactive | inactive | inactive | inactive | inactive | inactive | inactive |  |  | inactive | inactive |
| CCOP(=O)(N=C1SCCS1)OCC |  | inactive | inactive | inactive |  | inactive | inactive | inactive | inactive | inactive | inactive | inactive | inactive | inactive | inactive | inactive | inactive | inactive | inactive |
| CCCCc1ccc(O)cc1 |  | inactive | inactive | inactive | 48.5 µM (active) | inactive | inactive | inactive | inactive | inactive | inactive |  |  | inactive |  | inactive | inactive | inactive | inactive |
| O=C1OC(=O)C2C1C1(Cl)C(Cl)=C(Cl)C2(Cl)C1(Cl)Cl (configuration not stated) | inactive |  | inactive | inactive |  | inactive | inactive | inactive | inactive | inactive | inactive | inactive | inactive | inactive | inactive | inactive | inactive | inactive | inactive |
| CC1CN1P(=O)(N1CC1C)N1CC1C (configuration not stated) | inactive |  |  | inactive |  | inactive | inactive | inactive | inactive | inactive | inactive | inactive | inactive | inactive | inactive |  |  | inactive | inactive |
| C=CCC1=C(C)[C@@H](OC(=O)[C@@H]2[C@@H](C=C(C)C)C2(C)C)CC1=O |  | 61.1 µM (active) | inactive | 61.1 µM (active) | 15.4 µM (active) | inactive | inactive | inactive | inactive | inactive |  |  | inactive | inactive | inactive | inactive | 49 µM (active) |  | inactive |
| C[C@]12CC[C@H]3[C@@H](CC=C4C[C@@H](O)CC[C@@]43C)[C@@H]1CC[C@@H]2O |  | inactive | inactive |  |  | inactive | inactive | inactive | inactive | inactive |  | inactive | inactive | inactive | inactive | inactive | 6.01 µM (active) | inactive | inactive |
